Measurements from PubChem BioAssay (NCI).
“And” between values parts separate entries of the source, which are not always exact repeats. Equal entries are not always repeated. About 83,000 compounds went through this panel and 20% of them were active in at least one assay; those are over-represented in the sample as a whole.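 Values shown are percent growth following 48 h exposure of cells in 96-well plates to a single concentration of compound; below 10 was considered active.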 The source made the active and inactive calls.

system: HL-60(TB) leukemia; assay: NCI-60 one-dose screen, 48 h (100 = growth as untreated, 0 = no growth, -100 = all killed); settings: 10 µM unless noted

SMILES	growth
COc1ccc(-c2cc(-c3cc(OC)ccc3OC)nc(SCC(=O)c3ccccc3)c2C#N)cc1	98.4% (inactive)
Nc1nc(=S)c2ncn(C3OC(COP(=O)(O)O)C(O)C3O)c2[nH]1 (stereo unspecified)	16.3% (inactive)
CC1CN(Cc2ccco2)C(=S)N(c2ccccc2)C1=O (stereo unspecified)	61.3% (inactive)
COc1ccc(-c2[nH]ncc2Nc2cc(OC)c(OC)c(OC)c2)cc1	31.6% (inactive)
CCNS(=O)(=O)c1ncnc2nc[nH]c12	112% (inactive)
O=C(O)C1C2CCC1C(O)C2 (stereo unspecified)	94.6% (inactive) and 96% (inactive)
O=C(O)CCC(=O)Nc1nnc(-c2ccccc2)s1	92.2% (inactive)
O=C(Cn1c(=O)sc2nc3ccccc3nc21)Nc1ncc(Cc2cccc(Cl)c2Cl)s1	98.3% (inactive)
C[C@H]1[C@H](C)CC[C@]2(C(=O)Nc3ccc4ncccc4c3)CC[C@]3(C)C(=CC[C@@H]4[C@@]5(C)CCCNC(C)(C)[C@@H]5CC[C@]43C)[C@H]12	-45.2% (active)
O=Cc1ccc([N+](=O)[O-])s1	81.9% (inactive)
ClC1(Cl)C2CCCCCCC21 (stereo unspecified)	106% (inactive)
COc1cccc(-c2nn(-c3ccccc3)cc2-c2ccnc(NCCCNC(=O)c3ccc(F)cc3)c2)c1	19.3% (inactive)
CC(C)c1c(C(=O)Nc2ccccc2)c(-c2ccccc2)c(-c2ccc(F)cc2)n1CC[C@@H]1CC=CC(=O)O1	-27.9% (active)
Cc1ccc(/C=C2\Oc3cc(OCC(=O)c4ccc(Cl)cc4)ccc3C2=O)cc1	50.7% (inactive)
CO/N=C/C=C\C(=O)N/C=C/C[C@H]1/C=C/[C@H](O)/C=C\C=C\c2cccc(O)c2C(=O)O1	23.3% (inactive) and -28.4% (active)
Nc1ccc(-c2cc3c(Nc4ccc(OCc5cccc(F)c5)c(Cl)c4)ncnc3s2)cc1	48.3% (inactive)
Cc1c(Cc2ccccc2)c(=O)oc2c(C)c(OCC(=O)n3nc(C#N)cc3N)ccc12	101% (inactive)
COc1ccc(-c2nsc3c2NC(=O)CC3c2cccc(Cl)c2)cc1 (stereo unspecified)	-19.2% (active)
CC(C)NCC(O)c1ccc(O)c(O)c1 (stereo unspecified)	85.3% (inactive) and 82.1% (inactive) and 95.3% (inactive)
O=C(C[P+](c1ccccc1)(c1ccccc1)c1ccccc1)C[P+](c1ccccc1)(c1ccccc1)c1ccccc1	-43.6% (active)
O=C(c1ccccc1)c1ccc(Oc2ccc([N+](=O)[O-])cc2[N+](=O)[O-])cc1	43.6% (inactive)
Cn1c(-c2c(N)n(Cc3ccc(C(F)(F)F)cc3)c3nc(C#N)c(C#N)nc23)nc2ccccc21	-54.6% (active)
O=C1OC(=O)C2C1CC=CC2c1ccccc1 (stereo unspecified)	69.1% (inactive)
Cc1ccc2c(ccc3c[n+]4c5ccccc5ccc4n32)c1	2.59% (active)
COc1cc(-c2nc3sc4c(c3c(=O)[nH]2)CCCCCC4)cc(OC)c1OC	-19.3% (active)
O=C1OC(=O)C2C3CC(c4ccccc43)C12 (stereo unspecified)	112% (inactive)
